Laboratory results: PubChem BioAssay (Tox21)
Values joined by “and” are separate entries in the source; they are usually repeats but may differ in a detail not shown here. Equal values may be shown once. Records with an inconclusive call do not appear. Entries that show only a call come without a potency. Some structures have more than one record in an assay (separate samples or runs), and their calls can disagree. Active and inactive are the calls of the source. Calls follow the shape of the dose curve; as a rule, active = well fitted cell-killing curve with a large enough effect in the repeat runs; inconclusive = weak or mixed curves, or effect the other way; inactive = no such curve, though single readings can be large or run the other way.

Test: qHTS assay to identify small molecule antagonists of the thyroid receptor (TR) signaling pathway - cell viability counter screen (AID 743064); also: nearly all actives have a fitted effect of over 50% in size
Settings: GH3.TRE-Luc viability, CellTiter-Fluor, 24 h; series mostly up to 70.3 µM; activity change, negative = cytotoxic: at the top concentration
Excerpt: National Center for Advancing Translational Sciences [NCATS]
NIH Chemical Genomics Center [NCGC]
U.S. Environmental Protection Agency [EPA]
National Institutes of Environmental Health Sciences [NIEHS]
National Toxicology Program [NTP]
U.S. Food and Drug Administration [FDA]
Thyroid receptor (TR), a nuclear hormone receptor, plays an important role in development, proliferation, differentiation, metabolism, brain function, and cardiovascular system. […] To profile the Tox21 10K compound library in TR signaling, a cell-based GH3-TRE-Luc assay (GH3.TRE-Luc cell line, developed by the laboratory of Dr. Albertinka J. Murk, Wageningen University) was used to measure the inhibition of TR. GH3 (rat pituitary tumor) cells stably expressing a TR activity sensor consisting of two TR response elements and a luciferase reporter gene. The cytotoxicity of the Tox21 compound library against the GH3.TRE-Luc cell line was tested in parallel by measuring the cell viability using CellTiter-Fluor assay (Promega, Madison, WI) in the same wells.
Tox21 Assay Protocol Summary:
GH3.TRE-Luc cells were dispensed at 1500 cells/4 uL/well into 1536-well white solid bottom plates using a Multidrop Combi dispenser (Thermo Fisher Scientific Inc., Waltham, MA). After the assay plates were incubated at 37 C for 4 hours, 23 nL of library compound or DMSO controls was transferred to the assay plates by a pintool station (Kalypsys, San Diego, CA), followed by addition of 1 ul of T3 (1 nM, final concentration in the wells) to stimulate TR transactivation. The assay plates were incubated at 37 C for 23.5 h, and then 1 uL of CellTiter-Fluor reagent (Promega, Madision, WI) of measuring cytotoxicity was added to each well using a Bioraptr Flying Reagent Dispenser (FRD) workstation (Beckman Coulter, Indianapolis, IN, USA). The plates were incubated at 37C and 5% CO2 for additional 30 min, and fluorescence intensity was measured by a ViewLux plate reader (PerkinElmer, Shelton, CT).
Potency is read from the fitted curve at half-maximal effect.

SMILES	Potency	activity change, negative = cytotoxic
Oc1ccc2ccccc2c1N=Nc1ccccc1	inactive and 54.5 µM (active)	–
CC[Si](OC(C)=O)(OC(C)=O)OC(C)=O	inactive	–
CCCCCCCCCC(=O)O	inactive	–
CCCCCCOC(C)=O	inactive	–
CCCCC(CC)COC(C)=O (stereo not given)	inactive	–
CNC[C@H](O)[C@@H](O)[C@H](O)[C@H](O)CO	inactive	–
CC#C[C@]1(O)CC[C@H]2[C@@H]3CCC4=CC(=O)CCC4=C3[C@@H](c3ccc(N(C)C)cc3)C[C@@]21C	9.44 µM (active) and 34.4 µM (active)	–
CCCCC(CC)COC(=O)/C=C\C(=O)OCC(CC)CCCC (stereo not given)	–	23.7% (inactive)
CC(C)(CO)COC(=O)C(C)(C)CO	inactive	–
CCOC(=O)/C=C\C(=O)OCC	inactive	–
O=S(=O)(O)c1cc(S(=O)(=O)O)c2c(N=Nc3ccccc3)c(O)ccc2c1	27.4 µM (active) and 68.6 µM (active)	–
Cc1cc(=O)[nH]c(C(C)C)n1	inactive	–
NCCc1ccc(O)c(O)c1	27.4 µM (active)	–
Cc1ccc(N)c(S(=O)(=O)O)c1	–	22.2% [at 95 µM] (inactive)
CCCCC(CC)COC(=O)CCCCCCCC(=O)OCC(CC)CCCC (stereo not given)	inactive	–
CC(C)n1c(/C=C/[C@@H](O)C[C@@H](O)CC(=O)O)c(-c2ccc(F)cc2)c2ccccc21	inactive	–
CCOC(=O)[C@H](CCc1ccccc1)N[C@@H](C)C(=O)N1Cc2ccccc2C[C@H]1C(=O)O	inactive	–
COC(=O)c1ccccc1O	inactive	–
COC(=O)c1ccc(C(=O)OC)cc1	inactive	–
CC(=O)[C@@]1(O)CC[C@H]2[C@@H]3CCC4=CC(=O)CC[C@]4(C)[C@H]3CC[C@@]21C	inactive	–

SMILES	Potency	activity change, negative = cytotoxic
CCCCCCCCCCC=CC1CC(=O)OC1=O (stereo not given)	inactive	–
NC(=O)/N=N/C(N)=O	inactive	–
CC(C)Cc1ccccc1	–	9.76% (inactive)
OCCOCCOCCOCCO	inactive	–
CC1=C(CC(=O)O)c2cc(F)ccc2/C1=C\c1ccc(S(C)=O)cc1 (stereo not given)	–	-2.68% (inactive)
Cc1ccc(C)c(C)c1	inactive	–
C=C(C)C(=O)OCC(CC)(COC(=O)C(=C)C)COC(=O)C(=C)C	inactive	–
O=C1N=C(O)CN1/N=C/c1ccc(-c2ccc([N+](=O)[O-])cc2)o1	15 µM (active) and 30.6 µM (active)	–
OCC#CCO	–	-0.562% [at 95 µM] (inactive)
CS(=O)(=O)Nc1ccc([N+](=O)[O-])cc1Oc1ccccc1	inactive	–
NCCNCCNCCNCCN	inactive	–
OCC1CCCO1 (stereo not given)	inactive	–
O=[N+]([O-])c1cccc(Cl)c1	–	24.4% (inactive)
CC(C)(N=C=O)c1cccc(C(C)(C)N=C=O)c1	–	-1.59% (inactive)
c1ccc2[nH]cnc2c1	–	1.31% (inactive)
C/C=C(C)/C=C/C=C(C)C	inactive	–
CCCCCCC(C)(C)S	inactive	–
O=Nc1ccc(O)cc1	–	-1.27% (inactive)
Cc1ccc(C(=O)O)o1	inactive	–
Cn1c([N+](=O)[O-])cnc1COC(N)=O	inactive	–
